Compounds without any hit were thinned out: in the full panel of roughly 83,000, 20% have a hit.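 A percent growth of 40 corresponds to 60% growth inhibition; 0 means no net growth; -100 means all cells died. Active threshold: below 10.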 Activity calls are given as the source filed them.
How the values were obtained:
Assay in all cases: NCI-60 one-dose screen, 48 h (100 = growth as untreated, 0 = no growth, -100 = all killed)
Conditions in all cases: 10 µM unless noted
NCI-H23 lung = test system: NCI-H23 lung
NCI-H226 lung = test system: NCI-H226 lung
NCI-H322M lung = test system: NCI-H322M lung
HOP-62 NSCLC = test system: HOP-62 NSCLC
NCI-H460 lung = test system: NCI-H460 lung
HOP-92 NSCLC = test system: HOP-92 NSCLC
NCI-H522 lung = test system: NCI-H522 lung
A549/ATCC NSCLC = test system: A549/ATCC NSCLC
786-0 renal = test system: 786-0 renal
COLO 205 colon = test system: COLO 205 colon
DU-145 prostate = test system: DU-145 prostate
K-562 leukemia = test system: K-562 leukemia
MALME-3M melanoma = test system: MALME-3M melanoma
MDA-MB-231 breast = test system: MDA-MB-231 breast
RXF 393 renal = test system: RXF 393 renal
SF-268 CNS = test system: SF-268 CNS
SF-295 CNS = test system: SF-295 CNS
SF-539 CNS = test system: SF-539 CNS
M14 melanoma = test system: M14 melanoma
UACC-257 melanoma = test system: UACC-257 melanoma

Measured: growth

C=C1C(=O)O[C@H]2[C@H]1CC/C(Cn1cc(-c3ccc(OC)cc3)nn1)=C\CC[C@@]1(C)O[C@@H]21
active: NCI-H23 lung 4.37% | NCI-H226 lung -44.1% | HOP-92 NSCLC -60.1% | NCI-H522 lung -78.7% | 786-0 renal -83.2% | COLO 205 colon -86% | DU-145 prostate -35% | K-562 leukemia -9.11% | MALME-3M melanoma -62.3% | MDA-MB-231 breast -12.3% | RXF 393 renal -63.6% | SF-539 CNS -16.6% | M14 melanoma -43.9%
inactive: NCI-H322M lung 88.7% | HOP-62 NSCLC 49.7% | NCI-H460 lung 87.6% | A549/ATCC NSCLC 57.3% | SF-268 CNS 12.7% | SF-295 CNS 88.8%

COc1cccc(-c2nn(-c3ccccc3)cc2-c2ccnc(NCCCNS(=O)(=O)c3ccc(C(F)(F)F)cc3)c2)c1
inactive: NCI-H23 lung 28.6% | NCI-H226 lung 36.6% | NCI-H322M lung 68.6% | HOP-62 NSCLC 61.3% | NCI-H460 lung 25.4% | NCI-H522 lung 17.4% | A549/ATCC NSCLC 24.4% | 786-0 renal 16.1% | DU-145 prostate 59.6% | MALME-3M melanoma 25.8% | SF-268 CNS 43.9% | SF-295 CNS 14.5% | SF-539 CNS 46.4% | M14 melanoma 22.1%
active: HOP-92 NSCLC 5.37% | COLO 205 colon -1.71% | K-562 leukemia 8.17% | MDA-MB-231 breast 6.9% | RXF 393 renal -7.54%

NC1=C(C/C(N)=N\O)C(c2ccccc2Cl)c2c(ccc3ccccc23)O1 (stereo unspecified)
inactive: NCI-H23 lung 86.9% | NCI-H226 lung 89.4% | NCI-H322M lung 96.4% | HOP-62 NSCLC 78.2% | NCI-H460 lung 87.8% | HOP-92 NSCLC 75.7% | NCI-H522 lung 55.4% | A549/ATCC NSCLC 87.3% | 786-0 renal 93.4% | COLO 205 colon 118% | DU-145 prostate 106% | K-562 leukemia 22.8% | MALME-3M melanoma 58.5% | MDA-MB-231 breast 86.9% | RXF 393 renal 86.4% | SF-268 CNS 82.2% | SF-295 CNS 66.7% | SF-539 CNS 83.6% | UACC-257 melanoma 96.1% | M14 melanoma 59.8%

O=C1c2ccccc2NC(c2cn(-c3ccccc3)nc2-c2cccs2)N1Cc1ccccc1 (stereo unspecified)
inactive: NCI-H23 lung 74% | NCI-H226 lung 96.3% | NCI-H322M lung 85.3% | HOP-62 NSCLC 86.9% | NCI-H460 lung 94.5% | HOP-92 NSCLC 74.1% | NCI-H522 lung 72.3% | A549/ATCC NSCLC 82.8% | 786-0 renal 73.6% | COLO 205 colon 93.5% | DU-145 prostate 97.6% | K-562 leukemia 70.7% | MALME-3M melanoma 109% | MDA-MB-231 breast 77.4% | RXF 393 renal 94.5% | SF-268 CNS 78.9% | SF-295 CNS 80% | SF-539 CNS 88.5% | UACC-257 melanoma 103% | M14 melanoma 80%

O=S(=O)(NCCNc1cc(-c2cn(-c3ccccc3)nc2-c2cccc(O)c2)ccn1)c1ccccc1
active: K-562 leukemia 9.58%
inactive: NCI-H23 lung 57.4% | NCI-H226 lung 67.1% | NCI-H322M lung 82% | HOP-62 NSCLC 77.7% | NCI-H460 lung 49.1% | HOP-92 NSCLC 49.4% | NCI-H522 lung 42.3% | A549/ATCC NSCLC 45.5% | 786-0 renal 55.3% | COLO 205 colon 18.3% | DU-145 prostate 76.2% | MALME-3M melanoma 76.4% | MDA-MB-231 breast 28% | RXF 393 renal 66.3% | SF-268 CNS 69.7% | SF-295 CNS 43.2% | SF-539 CNS 70% | M14 melanoma 53.9%

CC(C)/C=C/CC[C@](C)(O)[C@H]1CC[C@]2(C)[C@@H]1CC[C@@H]1[C@@]3(C)C/C(=C/c4cccc(C(F)(F)F)c4)C(=O)C(C)(C)[C@@H]3CC[C@]12C
inactive: NCI-H23 lung 96.3% | NCI-H226 lung 94.9% | NCI-H322M lung 105% | HOP-62 NSCLC 103% | NCI-H460 lung 98.6% | HOP-92 NSCLC 92.7% | NCI-H522 lung 96.2% | A549/ATCC NSCLC 85% | 786-0 renal 101% | COLO 205 colon 113% | DU-145 prostate 96.8% | K-562 leukemia 86.2% | MALME-3M melanoma 100% | MDA-MB-231 breast 88.9% | RXF 393 renal 105% | SF-268 CNS 93.3% | SF-295 CNS 101% | SF-539 CNS 97.6% | UACC-257 melanoma 95.2% | M14 melanoma 91.5%

COC(=O)[C@]12CC[C@@H](C)[C@H](C)[C@@H]1C1=CC[C@@H]3[C@@]4(C)C[C@@H](OC(C)=O)[C@H](OC(C)=O)[C@@](C)(COC(C)=O)[C@@H]4[C@H](O)C[C@@]3(C)[C@]1(C)CC2
inactive: NCI-H23 lung 17.5% | NCI-H322M lung 34.6% | HOP-62 NSCLC 15.6% | HOP-92 NSCLC 31.2% | 786-0 renal 15% | DU-145 prostate 20.3% | MDA-MB-231 breast 18.1% | SF-268 CNS 23.4% | SF-539 CNS 15.4% | M14 melanoma 14.2%
active: NCI-H226 lung 2.17% | NCI-H460 lung 4.06% | NCI-H522 lung -2.94% | A549/ATCC NSCLC 7.91% | COLO 205 colon -76% | K-562 leukemia 8.42% | MALME-3M melanoma 5.25% | RXF 393 renal -22.1% | SF-295 CNS 7.96%
